# Inconclusive results are not listed. A call without a number means that no potency is given here. A number with no mark means an inactive call. The source made the active and inactive calls. Calls come from the whole dose curve; as a rule, active = well fitted curve in the direction sought with a large enough effect; inconclusive = small, poorly fitted or top-dose-only effect, or another doubt; inactive = no such curve, though single readings can be large; an effect the other way counts as inactive or inconclusive.
# Target: Tyrosyl-DNA phosphodiesterase 1 (Homo sapiens) (UniProt Q9NUW8)
# Sequence (Q9NUW8 whole entry, looked up): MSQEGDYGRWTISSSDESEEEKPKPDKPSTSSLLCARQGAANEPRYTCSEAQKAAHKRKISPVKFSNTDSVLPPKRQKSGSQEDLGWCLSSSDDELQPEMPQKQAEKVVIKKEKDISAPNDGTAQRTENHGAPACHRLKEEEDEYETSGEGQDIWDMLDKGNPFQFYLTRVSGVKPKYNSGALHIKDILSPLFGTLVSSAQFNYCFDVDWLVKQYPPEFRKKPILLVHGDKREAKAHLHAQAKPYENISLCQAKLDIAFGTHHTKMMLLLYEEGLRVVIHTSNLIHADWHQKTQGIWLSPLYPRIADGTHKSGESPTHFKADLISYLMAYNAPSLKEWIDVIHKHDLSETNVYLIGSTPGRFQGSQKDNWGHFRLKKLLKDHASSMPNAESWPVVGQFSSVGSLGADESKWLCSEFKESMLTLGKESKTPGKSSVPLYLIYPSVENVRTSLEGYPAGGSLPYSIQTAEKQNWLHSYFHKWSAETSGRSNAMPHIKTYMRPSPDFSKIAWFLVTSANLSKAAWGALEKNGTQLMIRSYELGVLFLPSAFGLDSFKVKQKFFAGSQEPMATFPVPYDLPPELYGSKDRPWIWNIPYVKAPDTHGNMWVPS
# Assay: Confirmation Assay for Inhibitors of Tyrosyl-DNA Phosphodiesterase (TDP1) (AID 489007); note: potency is the fitted concentration of half-maximal effect; nearly all actives have a fitted effect of over 40% in size
# Conditions: recombinant human TDP1 enzymatic activity, dose-response
# Outline: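 Compounds are preincubated 15 min at room temperature with 1 nM recombinant human Tdp1. The reaction starts on adding 15 nM FITC-phosphotyrosine DNA substrate, runs 5 min, and is detected by AlphaScreen beads after 10 min.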
row,Compound,Potency
1,Cc1ccccc1NC(=O)CN1C(=O)N/C(=C\c2cccn2-c2cccc(C(=O)O)c2)C1=O,1780 nM (active)
2,Cc1ccc(NC(=O)CN2C(=O)N/C(=C\c3cccn3-c3cccc(C(=O)O)c3)C2=O)cc1,1120 nM (active)
3,Fc1ccc(CSc2nc3ncc(Br)cc3[nH]2)cc1,56200 nM (active)

# Target: Calcium and integrin-binding protein 1 (Homo sapiens) (UniProt Q99828)
# Sequence (Q99828 whole entry, looked up): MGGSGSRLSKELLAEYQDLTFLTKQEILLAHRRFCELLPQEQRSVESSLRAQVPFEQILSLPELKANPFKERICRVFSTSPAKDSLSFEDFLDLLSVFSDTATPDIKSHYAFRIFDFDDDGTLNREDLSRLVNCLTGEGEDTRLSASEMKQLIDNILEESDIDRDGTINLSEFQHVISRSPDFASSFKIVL
# Assay: Primary qHTS for Identification of Calcium Integrin Binding Protein 1 (CIB1) Competitor (AID 1508620);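 note: GST tagged CIB1 binding a fluorescein labelled alphaIIb integrin peptide tracer; top concentration of the series differs between compounds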
# Conditions: CIB1-GST / FITC-alphaIIb peptide fluorescence polarization; series mostly up to 114 µM
# Outline: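 Fluorescence polarization competition: GST-tagged CIB1 (1 uM final) preincubated with compound 15 min at room temperature, then FITC-labelled alphaIIb peptide (100 nM final) added. After 15 min at room temperature, polarization read at Ex 480/Em 540.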
row,Compound,Potency
1,CCCn1c(-c2ccc(F)cc2)nc2c(NCCN3CCCC3)nc(C)nc21,inactive
2,COc1ccc(N2C(=O)c3ccccc3C2=O)cc1,inactive
3,COCCNc1nc(C)nc2c1nc(-c1ccccc1)n2CCN(C)C,inactive
4,CCCn1c(C)nc2c(N(CCN(CC)CC)CCN(CC)CC)nc(C)nc21,inactive
5,CC(=O)NC(c1ccco1)c1cc(Cl)c2ccccc2c1O (centres undefined),inactive
6,CCN(CC)CCCn1c(-c2ccccc2)nc2c(N3CCOCC3)nc(C)nc21,inactive
7,CC(=O)NC(c1cc(Cl)c2ccccc2c1O)C(C)C (centres undefined),inactive
8,COC(=N)c1nc2ccc3ncnc(Nc4ccc(F)cc4Br)c3c2s1,inactive
9,c1cncc(CNc2ccnc(-c3ccc4c(c3)OCO4)n2)c1,inactive
10,CC(=O)c1ccc(N2CCN(S(=O)(=O)c3ccc4c(c3)C(Cl)(Cl)C(=O)N4)CC2)cc1,inactive
11,O=C1CCCC2=C1C(c1ccccc1I)N=C(Nc1nc3ccccc3o1)N2 (centres undefined),inactive
12,CC(=O)NS(=O)(=O)c1ccc(NC(=O)c2cc(-c3ccc(C)c(C)c3)nc3ccccc23)cc1,inactive
13,O=C(CCc1ccccc1)Nc1ccc(S(=O)(=O)Nc2nccs2)cc1,inactive
14,O=C(CSc1nc2ccccc2n1CCc1ccccc1)c1ccc(O)c(O)c1,inactive
15,Cc1noc(CN(C)c2ncnc3ccc(-c4ccc5c(c4)OCO5)cc23)n1,inactive
16,COc1ccc(-n2c(C)c(C(C)=O)c3cc(O)ccc32)cc1,inactive
17,CCN(CC)CCCn1c(-c2ccccc2)nc2c(NCCOC)nc(C)nc21,inactive
18,CCCn1c(C)nc2c(NCCCN(CCO)CCO)nc(C)nc21,inactive
19,CCCn1c(C)nc2c(NC(C)CN(C)C)nc(C)nc21 (centres undefined),inactive
20,Nc1ccc(-c2ccnc(NCCCNC(=O)c3c(Cl)cccc3Cl)n2)cc1,inactive

row,Compound,Potency
1,Cc1nc(NCCO)c2nc(-c3ccccc3)n(CC3CCN(C)CC3)c2n1,inactive
2,Cc1nc(N2CCOCC2)c2nc(-c3ccccc3)n(CC3CCN(C)CC3)c2n1,inactive
3,CNc1oc(-c2cccs2)nc1C#N,inactive
4,CC(C)(C)n1nc(Cc2cccc([N+](=O)[O-])c2)c2c(N)ncnc21,inactive
5,CCC(=O)NC(c1cc(Cl)c2ccccc2c1O)C(C)C (centres undefined),inactive
6,CCC(=O)NC(c1cccs1)c1cc(Cl)c2cccnc2c1O (centres undefined),inactive
7,Cc1ccccc1NC(=O)CN1C(=O)N/C(=C\c2cccn2-c2cccc(C(=O)O)c2)C1=O,inactive
8,Cc1ccc(NC(=O)CN2C(=O)N/C(=C\c3cccn3-c3cccc(C(=O)O)c3)C2=O)cc1,inactive
9,CCCn1c(C)nc2c(N3CCN(C)CC3)nc(C)nc21,inactive
10,CCCn1c(C)nc2c(NCC(C)(C)CN(C)C)nc(C)nc21,inactive
11,CCCn1c(C)nc2c(N3CCC(N(C)C)C3)nc(C)nc21 (centres undefined),inactive
12,Cc1ccc(NS(=O)(=O)c2ccc3c(c2)CCC(=O)N3)cc1C,inactive
13,[2H]C([2H])(Nc1nc(-c2ccccc2C([2H])(C([2H])([2H])[2H])C([2H])([2H])[2H])ncc1C)c1ccc(-n2ccnn2)cc1,inactive
14,Cc1ccc(NS(=O)(=O)c2cc3c(cc2N[C@H](C)CO)NC(=O)CC3)cc1C,inactive
15,Cc1cccc(CNc2ncnc3ccc(-c4cccnc4)cc23)c1,inactive
16,Fc1ccc(CSc2nc3ncc(Br)cc3[nH]2)cc1,inactive
17,CC(=O)Nc1sc2c(c1-c1ccc(N3CCN(C)CC3)cc1)CCNC2,inactive
18,CCCn1c(C)nc2c(NCCN(C(C)C)C(C)C)nc(C)nc21,inactive
19,CCCn1c(C)nc2c(NCC3CCCN3CC)nc(C)nc21 (centres undefined),inactive
20,CC(C)(C)n1nc(Cc2cccc3ccccc23)c2c(N)ncnc21,inactive

# Target: Rap guanine nucleotide exchange factor 3 (Homo sapiens) (UniProt O95398)
# Sequence (O95398 whole entry, looked up): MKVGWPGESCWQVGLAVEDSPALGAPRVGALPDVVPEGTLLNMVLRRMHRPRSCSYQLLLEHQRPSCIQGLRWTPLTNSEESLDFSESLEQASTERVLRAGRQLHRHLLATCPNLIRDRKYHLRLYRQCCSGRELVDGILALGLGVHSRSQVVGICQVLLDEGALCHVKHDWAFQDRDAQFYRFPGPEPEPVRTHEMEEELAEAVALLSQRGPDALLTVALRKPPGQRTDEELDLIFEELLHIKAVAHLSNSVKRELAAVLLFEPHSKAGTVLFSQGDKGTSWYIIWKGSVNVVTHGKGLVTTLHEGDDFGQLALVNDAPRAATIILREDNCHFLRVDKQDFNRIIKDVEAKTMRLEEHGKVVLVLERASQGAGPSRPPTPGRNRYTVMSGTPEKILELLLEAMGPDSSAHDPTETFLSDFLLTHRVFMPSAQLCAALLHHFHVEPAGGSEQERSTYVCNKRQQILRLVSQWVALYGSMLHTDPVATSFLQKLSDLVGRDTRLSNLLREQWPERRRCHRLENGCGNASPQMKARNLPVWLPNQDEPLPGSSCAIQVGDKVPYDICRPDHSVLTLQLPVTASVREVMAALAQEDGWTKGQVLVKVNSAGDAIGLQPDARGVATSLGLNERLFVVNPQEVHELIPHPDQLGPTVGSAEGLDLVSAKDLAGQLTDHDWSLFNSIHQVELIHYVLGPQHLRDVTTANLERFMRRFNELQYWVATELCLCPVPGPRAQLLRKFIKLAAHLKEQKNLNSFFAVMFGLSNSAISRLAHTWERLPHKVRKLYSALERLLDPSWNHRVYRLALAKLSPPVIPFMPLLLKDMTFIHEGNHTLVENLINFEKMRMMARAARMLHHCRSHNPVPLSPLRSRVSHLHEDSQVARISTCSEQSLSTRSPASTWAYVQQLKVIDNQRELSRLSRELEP
# Assay: Confirmatory qHTS for agonist of cAMP-regulated guanine nucleotide exchange factor 3 (EPAC1) (AID 1645881);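 note: EPAC1 catalysed release of BODIPY-GDP from Rap1B seen as fluorescence loss; nearly all actives have a fitted effect of over 75% in size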
# Conditions: EPAC1 Rap1B BODIPY-GDP exchange fluorescence, 100% = cAMP control response; series mostly up to 154 µM
row,Compound,outcome
1,COc1ccc(N2C(=O)c3ccccc3C2=O)cc1,inactive
2,CC(=O)NC(c1ccco1)c1cc(Cl)c2ccccc2c1O (centres undefined),inactive
3,CC(=O)NC(c1cc(Cl)c2ccccc2c1O)C(C)C (centres undefined),inactive
4,CC(=O)c1ccc(N2CCN(S(=O)(=O)c3ccc4c(c3)C(Cl)(Cl)C(=O)N4)CC2)cc1,inactive
5,CC(=O)NS(=O)(=O)c1ccc(NC(=O)c2cc(-c3ccc(C)c(C)c3)nc3ccccc23)cc1,inactive
6,O=C(CCc1ccccc1)Nc1ccc(S(=O)(=O)Nc2nccs2)cc1,inactive
7,O=C(CSc1nc2ccccc2n1CCc1ccccc1)c1ccc(O)c(O)c1,inactive
8,CCC(=O)NC(c1cc(Cl)c2ccccc2c1O)C(C)C (centres undefined),inactive
9,CCC(=O)NC(c1cccs1)c1cc(Cl)c2cccnc2c1O (centres undefined),inactive

# Target: Rap guanine nucleotide exchange factor 4 (Homo sapiens) (UniProt Q8WZA2)
# Sequence (Q8WZA2 whole entry, looked up): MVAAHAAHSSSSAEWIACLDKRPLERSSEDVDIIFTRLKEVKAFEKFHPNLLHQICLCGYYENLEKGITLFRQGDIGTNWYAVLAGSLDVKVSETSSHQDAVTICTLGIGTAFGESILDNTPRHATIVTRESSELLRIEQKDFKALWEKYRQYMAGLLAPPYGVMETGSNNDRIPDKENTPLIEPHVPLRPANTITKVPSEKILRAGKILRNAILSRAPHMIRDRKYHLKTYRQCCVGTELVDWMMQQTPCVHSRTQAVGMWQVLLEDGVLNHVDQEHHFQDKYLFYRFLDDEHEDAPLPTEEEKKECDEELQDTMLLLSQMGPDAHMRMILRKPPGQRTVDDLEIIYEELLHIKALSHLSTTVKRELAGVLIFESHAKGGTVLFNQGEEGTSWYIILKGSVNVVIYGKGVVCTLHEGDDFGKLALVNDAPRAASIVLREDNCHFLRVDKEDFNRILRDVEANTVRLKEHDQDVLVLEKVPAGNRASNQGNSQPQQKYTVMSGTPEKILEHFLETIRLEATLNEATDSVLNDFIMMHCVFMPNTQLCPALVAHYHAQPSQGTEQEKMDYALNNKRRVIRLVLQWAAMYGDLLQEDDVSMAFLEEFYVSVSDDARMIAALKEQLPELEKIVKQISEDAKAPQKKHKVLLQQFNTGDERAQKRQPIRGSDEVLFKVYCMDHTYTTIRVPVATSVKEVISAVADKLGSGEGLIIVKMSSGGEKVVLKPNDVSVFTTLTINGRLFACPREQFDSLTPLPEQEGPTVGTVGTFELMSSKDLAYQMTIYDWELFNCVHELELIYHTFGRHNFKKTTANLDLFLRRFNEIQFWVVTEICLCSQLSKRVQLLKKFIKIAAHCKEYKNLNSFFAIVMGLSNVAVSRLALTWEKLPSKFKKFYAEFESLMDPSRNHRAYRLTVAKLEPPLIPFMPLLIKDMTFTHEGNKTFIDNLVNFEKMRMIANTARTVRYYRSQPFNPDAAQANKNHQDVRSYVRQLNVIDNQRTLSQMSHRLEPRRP
# Assay: Confirmatory qHTS for agonist of cAMP-regulated guanine nucleotide exchange factor 4 (EPAC2) (AID 1645884);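 note: nucleotide exchange releases bodipy-GDP from Rap1 and this lowers its fluorescence; nearly all actives have a fitted effect of over 65% in size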
# Conditions: EPAC2 GEF activity, Rap1B-BODIPY-GDP fluorescence, percent relative to cAMP agonist control; series mostly up to 154 µM
Compound,outcome,activation
COc1ccc(N2C(=O)c3ccccc3C2=O)cc1,inactive,
CC(=O)NC(c1ccco1)c1cc(Cl)c2ccccc2c1O (centres undefined),,3.62% [at 17.1 µM]
CC(=O)NC(c1cc(Cl)c2ccccc2c1O)C(C)C (centres undefined),,9.17% [at 17.1 µM]
CC(=O)NS(=O)(=O)c1ccc(NC(=O)c2cc(-c3ccc(C)c(C)c3)nc3ccccc23)cc1,,5.88% [at 17.1 µM]
O=C(CCc1ccccc1)Nc1ccc(S(=O)(=O)Nc2nccs2)cc1,,9.99% [at 17.1 µM]
CCC(=O)NC(c1cc(Cl)c2ccccc2c1O)C(C)C (centres undefined),inactive,
CCC(=O)NC(c1cccs1)c1cc(Cl)c2cccnc2c1O (centres undefined),inactive,
